PAFAH1B2 FP inh – PAFAH1B2 enzyme inhibitors, primary screen, biochemical, fluorescence polarization, human; Platelet-activating factor acetylhydrolase IB subunit alpha2 (Homo sapiens), P68402; recombinant PAFAH1B2, FP-rhodamine activity probe; inhibition, % at 3.39 µM; 1.2% of 340,000 active; AID 492953, 2010;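 active = inhibition above the mean of all tested compounds plus 3 SD, cut at about 24% in these data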
Target sequence (P68402 whole entry, looked up): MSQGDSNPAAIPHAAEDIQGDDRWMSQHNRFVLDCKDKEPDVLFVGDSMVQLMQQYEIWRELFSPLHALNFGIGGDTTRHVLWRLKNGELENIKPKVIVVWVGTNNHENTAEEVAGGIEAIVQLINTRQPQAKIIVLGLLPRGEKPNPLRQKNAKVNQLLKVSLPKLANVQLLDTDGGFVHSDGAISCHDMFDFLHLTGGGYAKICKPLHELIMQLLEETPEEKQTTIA
PAFAH2 inh – PAFAH2 enzyme inhibitors, primary screen, biochemical, fluorescence polarization, human; recombinant PAFAH2, FP-rhodamine activity probe; 0.99% of 340,000 active; inhibition, % at 3.39 µM;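 active = inhibition above the mean over all tested compounds plus 3 SD, cut at about 30% in these data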;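 also: inhibitors block probe labeling of enzyme so polarization drops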
PAFAH1B3 FP inh – PAFAH1B3 enzyme inhibitors, primary screen, biochemical, fluorescence polarization, human. recombinant PAFAH1B3, FP-rhodamine probe. Platelet-activating factor acetylhydrolase IB subunit alpha1 (Homo sapiens), Q15102. inhibition, % at 3.39 µM. 0.28% of 340,000 active;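 active = inhibition above the screen-wide average of all tested compounds plus 3 SD, cut at about 25% in these data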
Target sequence (Q15102 whole entry, looked up): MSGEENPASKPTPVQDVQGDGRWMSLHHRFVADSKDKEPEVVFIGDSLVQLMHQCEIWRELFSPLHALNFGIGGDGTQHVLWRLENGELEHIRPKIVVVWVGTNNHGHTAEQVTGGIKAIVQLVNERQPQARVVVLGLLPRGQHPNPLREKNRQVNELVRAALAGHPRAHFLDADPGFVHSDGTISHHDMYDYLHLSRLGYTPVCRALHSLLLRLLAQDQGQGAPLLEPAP
pPAFAH FP inh – pPAFAH enzyme inhibitors, primary screen, biochemical, fluorescence polarization, human; recombinant pPAFAH, FP-rhodamine probe fluorescence polarization; AID 463082, 2010; 1.5% of 330,000 active; inhibition, % at 3.39 µM;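 active = inhibition above the mean inhibition across the screen plus 3 SD, cut at about 25% in these data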;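 also: inhibitors block binding of the rhodamine activity-based probe so polarization drops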
TCR-CD3 inh – inhibitors of human TCR-CD3 interaction, primary screen, biochemical, fluorescence, TAMRA-labeled TCR probe; T-cell receptor (TCR); inhibition, % at 9.4 µM; 0.37% of 360,000 active; AID 651800, 2012; in the data active = inhibition above about 19%;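 also: recombinant mutant TCR 2C K166C tagged with TAMRA read by polarization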
PAFAH2 confirm – PAFAH2 enzyme inhibitors, confirmation, biochemical, fluorescence polarization, human | 65% of 2,300 active | shares compounds with PAFAH2 inh | inhibition, % at 3.39 µM | recombinant PAFAH2, FP-rhodamine activity probe;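 active = mean inhibition over three repeats above a set limit taken from the earlier primary screen, cut at about 30% in these data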;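 also: inhibitor blocks binding of rhodamine activity probe so polarization falls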
Of the large screens only hits and unclear results are named; the others gave an inactive call (follow-up assays come after a bar, where shown). Sampled rows, rich in hits. Any-hit rate of the full collection: about 2.7%.

CCN1C(=O)c2ccc(C(=O)Nc3ccc4c(c3)OCO4)cc2C1=O	none
CC(NC(=O)COC(=O)c1ccc2c(c1)OCCO2)c1ccccc1 (stereo unspecified)	PAFAH2 inh 63 | PAFAH2 confirm 61
Cc1ccc(OCCCCNC(C)c2ccccc2)c(C)c1 (stereo unspecified)	none
CCn1cc(C(=O)OCC(=O)NCc2ccccc2Cl)c(=O)c2ccc(C)nc21	PAFAH2 inh 35 | PAFAH2 confirm inactive
CCCCNC(=O)COC(=O)c1ccc(N(C)C)cc1	PAFAH2 inh 76.2 | PAFAH2 confirm 76.3
Cc1ccc(C(=O)c2ccccc2C(=O)OCC(=O)NC(=O)NC(C)(C)C)cc1	none
CCCCOC(=O)n1c(=O)oc2ccc(S(=O)(=O)N3CCCCC3)cc21	PAFAH2 inh 66 | PAFAH2 confirm 61
Cc1ccc(NC(=O)COC(=O)/C=C/c2cccc(Cl)c2)cc1S(=O)(=O)N1CCOCC1	PAFAH2 inh 60 | PAFAH2 confirm 50
CC(CNC(=O)COC(=O)c1ccco1)c1ccccc1 (stereo unspecified)	PAFAH2 inh 57 | PAFAH2 confirm 48
COc1ccccc1C(=O)NC(=O)COC(=O)C1(C)CC1(Cl)Cl (stereo unspecified)	none
CCOC1=C2CN(S(=O)(=O)c3ccccc3)[C@H](c3ccccc3)C[C@H]2n2c(=O)n(-c3ccccc3)c(=O)n2C1	none (no result: PAFAH1B2 FP inh, PAFAH2 inh, PAFAH1B3 FP inh, pPAFAH FP inh)
CC(NS(=O)(=O)c1ccc(F)cc1)C(=O)Nc1ccc2c(c1)OCCO2 (stereo unspecified)	none
O=C(COC(=O)c1ccc[nH]c1=O)NCCC1=CCCCC1	none
O=C(CN1C(=O)NC2(CCc3ccccc32)C1=O)NCc1ccc(Cl)cc1 (stereo unspecified)	none
O=C(OCc1ccc(Br)cc1)c1ccncc1	none
CC(C)(C)c1ccc(C(CC(=O)O)NC(=O)Cc2ccc(F)cc2)cc1 (stereo unspecified)	none (no result: PAFAH1B2 FP inh, PAFAH2 inh, PAFAH1B3 FP inh, TCR-CD3 inh)
CC(=O)C1=C(O)C(=O)N(c2cc(C(C)(C)C)on2)C1c1ccc(Br)cc1 (stereo unspecified)	PAFAH2 inh 34 | PAFAH2 confirm inactive
Cc1cccc(C)c1C(O)c1ncc(-c2cccc(C(F)(F)F)c2)[nH]1 (stereo unspecified)	none (no result: PAFAH1B2 FP inh, PAFAH2 inh, PAFAH1B3 FP inh, pPAFAH FP inh)
O=C(COC(=O)/C=C/c1ccc(S(=O)(=O)N2CCOCC2)cc1)NCc1ccccc1	PAFAH2 inh 49 | PAFAH2 confirm 30
CCOc1ccc(NC(=O)c2ccc(CNc3c(N4CCCC4)c(=O)c3=O)cc2)cc1	none
Cc1cccc(NC(=O)CNC(=O)c2ccc(-n3cncn3)c([N+](=O)[O-])c2)c1C	PAFAH2 inh 38.3 | PAFAH2 confirm inactive
CC(C)C(=O)N(c1cc2sc(=O)oc2c2ccccc12)S(=O)(=O)c1cccs1	PAFAH2 inh 32.2 | PAFAH2 confirm inactive
CCOC(=O)CCS(=O)(=O)c1nc(-c2ccccc2)cc(C(F)(F)F)n1	none (no result: TCR-CD3 inh)
O=C(CSc1nc2nn(-c3ccccc3)c(=O)c-2c2n1CCCCC2)Nc1ccccc1[N+](=O)[O-]	none (no result: pPAFAH FP inh)
CC(C)(C)NC(=O)COC(=O)c1ccccc1C(=O)c1ccccc1	PAFAH2 inh 69.2 | PAFAH2 confirm 55.7
Cc1cccc(C)c1NC(=O)C(=O)NCC1CCCN1S(=O)(=O)c1ccccc1 (stereo unspecified)	none
O=C(CC12CC3CC(CC(C3)C1)C2)NCC(=O)N1CCCC1	PAFAH2 inh 75 | PAFAH2 confirm 71
COc1ccccc1NC(=O)c1cccc(S(=O)(=O)N2CCN(c3ccccc3)CC2)c1	none
CC1CC1C(=O)OCC(=O)NCc1ccccc1 (stereo unspecified)	PAFAH2 inh 36 | PAFAH2 confirm inactive
Cc1cc(C)nc(SCC(=O)N/N=C/c2cccn2-c2cccc(C(F)(F)F)c2)n1	none
O=[N+]([O-])c1ccc2c3n([n+]([O-])c2c1)CCN=C3c1ccc(Cl)cc1	none
O=C(COC(=O)c1ccccc1C(=O)N1CCN(c2ccccc2)CC1)Nc1ccc(F)cc1	PAFAH2 inh 74 | PAFAH2 confirm 60
COc1ccc(/C=C/C(=O)OCC(=O)NC(=O)NC(C)(C)C)cc1	PAFAH2 inh 38 | PAFAH2 confirm inactive
COc1cc(/C=C/C(=O)OCC(=O)Nc2ccc3c(c2)OCO3)ccc1O	PAFAH2 inh 82 | PAFAH2 confirm 74
COCCNC(=O)C1(C)CCN(C(=O)/C=C/c2ccccc2)C1 (stereo unspecified)	none (no result: PAFAH1B2 FP inh, PAFAH2 inh, PAFAH1B3 FP inh, pPAFAH FP inh)
O=C(COC(=O)c1ccccc1O)Nc1ncc(Cl)cc1Cl	PAFAH2 inh 33 | PAFAH2 confirm inactive

High-throughput results from PubChem BioAssay.
